# Bioassay records: PubChem BioAssay, National Center for Advancing Translational Sciences (NCATS)
# An excerpt weighted towards active compounds, which were near 18% of everything screened.
# IL1B secr inh = qHTS for Inhibitors of Inflammasome Signaling: IL-1-beta AlphaLISA Primary Screen; THP-1 LPS/ATP IL-1B secretion, AlphaLISA, 16 h; stronger effect = lower value; activity change, % at 57.5 µM; 360,000 tested, 4.7% active; in the data active = activity change below about -50%; inconclusive = mostly about -30% to -49%
#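 Secreted IL-1B measured by AlphaLISA bead assay after 16 h compound exposure of THP-1 cells; compounds (final up to 57.5 uM) added 1 h before LPS (250 ng/mL) and ATP (1.25 mM) stimulation; lower signal means less secretion.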
# LDHA block = qHTS assay for inhibitors of human lactate dehydrogenase | activity change, % (values are at about 110 or 230 µM) | purified LDHA, NADH/diaphorase-resazurin fluorescence; stronger effect = lower value | L-lactate dehydrogenase A chain (Homo sapiens), P00338 | 480,000 tested, 0.15% active; in the data active = activity change below about -30%; inconclusive = mostly about -25% to -30%;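 note: plate controls were DMSO wells for no effect and wells without enzyme for full effect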
#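 Remaining NADH was detected by diaphorase (0.133 mg/mL) converting 37 µM resazurin to fluorescent resorufin, read at 0 and 20 minutes. The preceding 5-minute room-temperature reaction used 2 nM LDHA, 0.2 mM sodium pyruvate and 0.06 mM NADH at pH 7.4.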
# TDP1 cell noCPT = qHTS for Inhibitors of human tyrosyl-DNA phosphodiesterase 1 (TDP1): qHTS in cells in absence of CPT | Potency, µM (titrated, usually from 46.2 µM), for inactives: top-dose activity change, negative = growth inhibition, hits mostly inhibitors | DT40 Tdp1-/- hTDP1 cells, no CPT, ATP luminescence, 48 h | 420,000 tested, 15% active | AID 686978, 2013; note: potency is the fitted concentration of half-maximal effect; nearly all actives have a fitted effect of over 55% in size
#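 DT40 Tdp1-/-;hTDP1 cells, no CPT (DMSO vehicle only), 400 cells/well; compounds pin-transferred; ≥48 hr, 37 °C; CellTiter-Glo 30 min RT dark, luminescence read.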
# TDP1 cell CPT = qHTS for Inhibitors of human tyrosyl-DNA phosphodiesterase 1 (TDP1): qHTS in cells in presence of CPT | 420,000 tested, 12% active | AID 686979, 2013 | Potency, µM (titrated, usually from 46.2 µM), for inactives: at the highest dose activity change, negative = growth inhibition, hits mostly inhibitors | chicken DT40 Tdp1-/-;hTDP1 cells + 20 nM CPT, ATP luminescence, 48 h; note: potency is the fitted concentration of half-maximal effect; nearly all actives have a fitted effect of over 55% in size
#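 Cell growth measured by CellTiter-Glo luminescence after a minimum 48 h, 37 C compound exposure with 20 nM CPT in Tdp1-knockout DT40 cells stably expressing hTDP1, seeded 400/well; qHTS titration format.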
# RORg inh = qHTS for inhibitors of ROR gamma transcriptional activity. 310,000 tested, 5.4% active. Potency, µM (top dose mostly 53.6 µM), without a hit: at the highest dose activity change, negative = inhibition, actives largely listed as inhibitors. Drosophila S2 Gal4-RORgamma UAS-luciferase reporter, 20 h; note: potency is the fitted concentration of half-maximal effect; nearly all actives have a fitted effect of over 60% in size
# Target sequence (P51450 whole entry, looked up, the tested form may be a part): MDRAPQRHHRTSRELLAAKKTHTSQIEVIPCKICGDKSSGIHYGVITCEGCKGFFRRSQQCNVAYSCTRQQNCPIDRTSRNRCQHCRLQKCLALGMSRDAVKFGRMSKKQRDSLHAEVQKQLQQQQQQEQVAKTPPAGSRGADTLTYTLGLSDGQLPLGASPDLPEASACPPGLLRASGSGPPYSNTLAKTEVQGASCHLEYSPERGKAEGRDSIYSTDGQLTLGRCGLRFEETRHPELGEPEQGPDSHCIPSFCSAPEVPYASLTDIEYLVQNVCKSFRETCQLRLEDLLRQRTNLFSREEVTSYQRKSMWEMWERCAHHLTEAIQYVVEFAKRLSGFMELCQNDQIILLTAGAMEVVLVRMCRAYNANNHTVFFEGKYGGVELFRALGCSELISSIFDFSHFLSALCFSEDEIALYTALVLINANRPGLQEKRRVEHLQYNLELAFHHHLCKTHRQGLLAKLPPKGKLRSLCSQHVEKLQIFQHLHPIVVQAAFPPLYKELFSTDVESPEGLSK
#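 Read-out: Photinus luciferase luminescence; inhibitors lower reporter signal. Insect Schneider cells with Gal4-ROR gamma fusion under metallothionein promoter, UAS reporter; 700 uM final copper sulfate induction, 20 hr, ambient temperature.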
# Gal4-VP16 FLuc = VP16 counterscreen qHTS for inhibitors of ROR gamma transcriptional activity; Drosophila S2 Gal4-VP16 UAS-luciferase, luminescence, 20 h; Potency, µM (doses to about 53.6 µM), for inactives: at the top dose activity, negative = inhibition, actives largely listed as inhibitors; 310,000 tested, 3.5% active;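 note: Gal4-VP16 expression switched on by copper sulfate through the metallothionein promoter; potency is the fitted concentration of half-maximal effect; nearly all actives have a fitted effect of over 50% in size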
# An asterisk follows results filed as active; ? = inconclusive; . = no result shown; [ ] = another dose, or the depositor's remark. Unless noted, calls come from the whole dose curve; as a rule, active = well fitted curve in the direction sought with a large enough effect; inconclusive = small, poorly fitted or top-dose-only effect, or another doubt; inactive = no such curve, though single readings can be large; an effect the other way counts as inactive or inconclusive. Unless noted, % is set by controls: 0 for no effect and ±100 for the full control effect.
SMILES,IL1B secr inh,LDHA block,TDP1 cell noCPT,TDP1 cell CPT,RORg inh,Gal4-VP16 FLuc
O=S(=O)(NCCc1cn2ccccc2n1)c1ccc(Cl)c(Cl)c1,.,4,.,.,.,.
Cc1cccc(CCN(C(=O)Cc2cccs2)C(C(=O)NC2CCCCC2)c2cccnc2)c1 (stereo unspecified),?,-3,?,5.8µM*,14%,?
CN(C(=O)c1cccc(Nc2ccc(-c3ccc4c(c3)OCCO4)nn2)c1)C1CCCCC1,0,-6,23µM*,23µM*,-42%,?
COC(=O)CC1c2cc(OC)c(OC)cc2CCN1Cc1nc(C)no1 (stereo unspecified),.,5,.,.,.,.
Cc1ccc(-c2cc(C(=O)N3CCN(S(=O)(=O)c4ccc(Br)cc4)CC3)[nH]n2)cc1C,.,-16,8.2µM*,9.2µM*,.,.
Cc1ccc(B(O)O)c2cccnc12,.,4,.,.,.,.
O=S(=O)(c1ccc(-c2csc(Nc3ccccc3)n2)cc1)N1CCOCC1,.,-5,.,.,.,.
CCn1c2ccccc2c2nnc(SCCN3CCCCC3)nc21,?,1,?,26µM*,-3%[1.91 µM],18%
CCCNC(=O)NC(=O)CN1CCCCC1,.,7,.,.,.,.
Cc1cc(Br)ccc1OCCCCN1CCCCC1,-58*,-24,?,?,-9%,-6%
c1ccc(-c2nnc(-c3ccccn3)s2)nc1,-10,-6,?,-23%,1.8µM*,5%
CC(C)C(C(=O)Nc1ccc(F)c(F)c1F)c1ccc(Cl)cc1 (stereo unspecified),.,3,.,.,.,.
CN(C)CC/C=C1/c2cc(F)ccc2Sc2ccc(Cl)cc21,-51*,-6,18µM*,?,.,.
CCOc1ccc2nc(NC(=O)CN3CCC(n4nnc5cc(C(F)(F)F)ccc54)CC3)sc2c1,21,-7,23µM*,15µM*,39%,2%
CCCN(CCC)c1ccc(/C=C/c2ccc3cc(OCC)ccc3n2)cc1,3,1,23µM*,?,11%,-8%
CC(C)C(=O)Nc1cccc(NC(=S)NC(=O)c2ccc(Cl)cc2)c1,-8,-6,16µM*,?,6.3µM*,?
CCOC(=O)C1=C(N)N2C(=O)C(C)SC2=C(C(=O)OCC)C1c1ccc(O)cc1 (stereo unspecified),34,1,-14%,-10%,-17%,7%
c1ccc(C(c2ccccc2)N2CCC3(CCNCC3)CC2)cc1,.,.,2.6µM*,5.8µM*,?,-14%
C=C[C@@H]1c2ccccc2N(S(=O)(=O)c2ccc(C)cc2)[C@H](c2ccc(OC(C)=O)cc2)C1(C#N)C#N,-16,-6,16µM*,16µM*,.,.
CCN(C(=O)c1cc2c(=O)oc3ccc(C)cc3c2s1)c1cc(OC)ccc1OC,.,-3,?,?,.,.
CCOc1ccc(NC(=O)Nc2ccc3nsnc3c2)cc1,?,1,?,?,?,-7%
COc1ccc2nc(NC(=O)c3cccs3)sc2c1,-4,-2,?,?,10µM*,?
COc1ccccc1OCC(=O)c1c(C)[nH]c2ccccc12,.,-3,.,.,.,.
Cn1nc(C(C)(C)C)cc1NC(=O)C1(C)CCN1C(=O)Cc1ccc(-c2ccccc2)cc1 (stereo unspecified),-12,1,18µM*,15µM*,.,.
